Records with an inconclusive call do not appear. Where a call stands in place of a potency, no number is given. Active and inactive are the calls of the source. Calls follow the shape of the dose curve; as a rule, active = well fitted curve in the direction sought with a large enough effect; inconclusive = small, poorly fitted or top-dose-only effect, or effect the other way, or another doubt; inactive = no such curve, though single readings can be large or run the other way.
These compounds were tested against Thyrotropin receptor (Homo sapiens) (UniProt P16473) (assay: qHTS Assay for Antagonists of the Thyroid Stimulating Hormone Receptor: SAR for Probe). Details: HEK293-TSHR, TSH-stimulated cAMP HTRF, 2 h; series mostly up to 57.5 µM.
Chain of Thyrotropin receptor (Homo sapiens) (P16473 whole entry, looked up): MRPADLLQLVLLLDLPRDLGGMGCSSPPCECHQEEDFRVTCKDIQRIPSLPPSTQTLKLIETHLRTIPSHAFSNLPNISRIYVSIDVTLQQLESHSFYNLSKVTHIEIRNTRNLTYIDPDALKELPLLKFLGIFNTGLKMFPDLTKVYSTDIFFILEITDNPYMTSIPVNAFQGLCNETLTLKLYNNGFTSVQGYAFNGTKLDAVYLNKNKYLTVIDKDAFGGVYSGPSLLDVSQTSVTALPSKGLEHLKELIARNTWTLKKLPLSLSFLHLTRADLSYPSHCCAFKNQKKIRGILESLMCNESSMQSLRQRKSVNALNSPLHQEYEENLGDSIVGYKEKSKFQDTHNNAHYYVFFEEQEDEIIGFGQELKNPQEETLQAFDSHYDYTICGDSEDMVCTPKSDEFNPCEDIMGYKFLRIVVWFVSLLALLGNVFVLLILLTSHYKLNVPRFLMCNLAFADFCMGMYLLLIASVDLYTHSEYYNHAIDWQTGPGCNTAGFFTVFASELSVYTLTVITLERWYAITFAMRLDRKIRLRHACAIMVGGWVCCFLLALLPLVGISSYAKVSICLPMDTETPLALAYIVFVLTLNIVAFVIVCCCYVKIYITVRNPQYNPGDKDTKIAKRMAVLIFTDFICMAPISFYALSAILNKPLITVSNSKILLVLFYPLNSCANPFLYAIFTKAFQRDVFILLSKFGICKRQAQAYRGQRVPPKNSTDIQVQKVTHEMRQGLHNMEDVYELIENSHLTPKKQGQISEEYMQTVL
Description: TSH is an alpha/beta heterodimeric glycoprotein hormone secreted from the anterior pituitary gland which belongs to the glycoprotein hormone family. The actions of TSH are mediated by a seven-transmembrane receptor, which upon TSH binding couples preferentially to the G-alpha (s) protein (Gs), resulting in activation of adenylate cyclase and increase in cyclic adenosine 3', 5' monophosphate (cAMP). The TSH receptor (THSR) is mainly expressed in thyroid follicular cells and regulates their growth and function. This cell based assay was conducted on a TSHR transfected HEK 293 cell line, measuring cAMP stimulation using antibody-based Homogeneous Time Resolved Fluorescence (HTRF). Our goal is to identify small molecules that will inhibit (antagonize) the thyroid-stimulating hormone receptor (TSHR), a member of the 7 transmembrane-spanning receptor (7TMR) family of cell surface receptors. TSHR-mediated hyperthyroidism is important in thyroid pathology. The development of small molecule antagonists of TSHR may lead to therapeutic approaches for TSHR-mediated hyperthyroidism caused by constitutively activating mutations or stimulating auto-antibodies associated with Graves' disease. Graves' disease is the leading cause of hyperthyroidism and is caused by autoantibodies that stimulate TSHR (TsAbs) causing thyroid growth and unregulated overproduction of thyroid hormones and existing treatments have liabilities (agranulocytosis). In addition, TSHRs are known to be expressed in multiple extrathyroidal tissues including bone, brain, kidney, testis, fat and cells of the immune system but the role of the TSHR in these tissues is not clear. Therefore, TSHR antagonists/inverse agonists could be used as probes of extrathyroidal TSHR function. Finally, TSHR inverse agonists, which are a subclass of antagonists that inhibit agonist-independent (or basal or constitutive) TSHR signaling, could be used to inhibit TSH-independent signaling in patients with recurrent or metastatic thyroid cancer who are receiving thyroid hormone to suppress TSH. The present assay presents confirmation data for analogues of series of interest in the primary screening assay.
An anti cAMP antibody contains a fluorescent cryptate tag (excitation 337 nm; emission 620 nm) and the acceptor is cAMP-d2 (excitation 620 nm; emission 665 nm). When antibody and cAMP-d2 interact and are excited by a 337 nm light, a FRET occurs resulting in emission at 665 nm. The assay is competition between cAMP-d2 and cAMP (from the cell lysate). The homogeneous protocol allows for one step dispense after stimulation that is automation friendly. Step, Parameter, Value, Description 1, Cells, 3 uL, 2000 TSHR freshly harvested cells/well 1536 TC treated White solid bottom plate (Cells resuspended in 10 mM HEPES buffered HBSS and 70 uM RO 20-1724) 2, Compound, 23 nL, Libraries and controls 3, Compound, 1 uL, EC80 TSH (4 nM final) 4, Time, 2 hours, 37C 5, Reagent, 2 uL, cAMP antibody diluted 1:20 in lysis buffer 6, Time, 30 minutes, Room temperature 7, Detector, HTRF settings, Viewlux

Structure (SMILES) | Potency
COc1ccc(C2Nc3ccccc3C(=O)N2Cc2ccccc2OC)cc1COc1c(C)cc(NC(C)=O)cc1C (stereo not given) | inactive
COc1ccc(CN(Cc2ccccc2)C(=O)CN2CCN(C)CC2)cc1COc1ccc(NC(C)=O)cc1 | inactive
COc1ccc(C2Nc3cccc(O)c3C(=O)N2Cc2ccco2)cc1COc1c(C)cc(NC(C)=O)cc1C (stereo not given) | inactive
COc1ccc(C2Nc3ccccc3C(=O)N2Cc2ccc(C(F)(F)F)o2)cc1COc1c(C)cccc1C (stereo not given) | inactive
COc1ccc(CN(Cc2ccccc2)C(=O)c2ccc(NC(C)=O)cc2)cc1COc1ccc(NC(C)=O)cc1 | inactive
O=C1c2ccccc2NC(c2ccccc2O)N1Cc1ccccc1 (stereo not given) | inactive
Nc1ccccc1C(=O)NCc1ccco1 | inactive
COCCN1C(=O)c2ccccc2NC1c1ccc(OC)c(COc2c(C)cc(NC(C)=O)cc2C)c1 (stereo not given) | 46.1 µM (active)
COc1ccc(OCc2cc(C3Nc4ccccc4C(=O)N3Cc3ccccc3)ccc2OC)cc1 (stereo not given) | inactive
COc1ccc(C2Nc3ccccc3C(=O)N2Cc2ccncc2)cc1COc1c(C)cc(NC(C)=O)cc1C (stereo not given) | inactive
COc1ccc(C2Nc3ccccc3C(=O)N2Cc2ccccc2)cc1COc1c(C)cc(NC(C)=O)cc1C (stereo not given) | inactive
COc1ccc(CN(Cc2ccccc2)S(=O)(=O)c2ccccc2)cc1COc1ccc(NC(C)=O)cc1 | inactive
COc1ccc(C2Nc3ccccc3C(=O)N2Cc2ccco2)cc1COc1ccccc1C (stereo not given) | inactive
COc1ccc(O)c(-c2nc3ccccc3c(=O)n2Cc2ccccc2)c1 | inactive
COc1cccc(CCN2C(=O)c3ccccc3NC2c2ccc(OC)c(COc3c(C)cc(NC(C)=O)cc3C)c2)c1 (stereo not given) | inactive
COc1ccc(C2Nc3ccccc3C(=O)N2Cc2ccco2)cc1COc1ccccc1 (stereo not given) | inactive
COc1ccc(O)c(C2Nc3ccccc3C(=O)N2Cc2ccccc2)c1 (stereo not given) | inactive
COc1ccc(C2Nc3ccccc3C(=O)N2Cc2ccc3c(c2)OCO3)cc1COc1c(C)cc(NC(C)=O)cc1C (stereo not given) | inactive
COc1ccc(C2Nc3ccccc3C(=O)N2Cc2cccs2)cc1COc1c(C)cc(NC(C)=O)cc1C (stereo not given) | inactive
COc1ccc(C2Nc3ccccc3C(=O)N2Cc2ccco2)cc1COc1ccc([N+](=O)[O-])cc1 (stereo not given) | inactive

Structure (SMILES) | Potency
COc1ccc(C2Nc3ccccc3C(=O)N2Cc2cccnc2)cc1COc1c(C)cccc1C (stereo not given) | 36.6 µM (active)
COc1ccc(C2Nc3ccccc3C(=O)N2Cc2ccco2)cc1 (stereo not given) | inactive
COc1ccc(C2Nc3ccccc3C(=O)N2Cc2cccs2)cc1COc1c(C)cccc1C (stereo not given) | inactive
COc1ccc(C2Nc3ccccc3C(=O)N2Cc2ccco2)cc1COc1c(C(C)C)cccc1C(C)C (stereo not given) | inactive
COc1ccc(C=O)cc1COc1ccc(NC(C)=O)cc1 | inactive
COc1ccc(CN2C(=O)N(c3ccccc3)C(=O)C2c2ccccc2)cc1COc1ccc(NC(C)=O)cc1 (stereo not given) | inactive
COc1cccc(CN2C(=O)c3ccccc3NC2c2ccc(OC)c(COc3c(C)cc(NC(C)=O)cc3C)c2)c1 (stereo not given) | inactive
COc1cc(C2Nc3ccccc3C(=O)N2Cc2ccccc2)ccc1OCc1ccc(NC(C)=O)cc1 (stereo not given) | inactive
COc1ccc(C2Nc3ccccc3C(=O)N2CCO)cc1COc1ccc(NC(C)=O)cc1 (stereo not given) | inactive
COc1ccc(C2Nc3ccccc3C(=O)N2Cc2ccccn2)cc1COc1c(C)cccc1C (stereo not given) | inactive
COc1ccc(C2Nc3cccc(OC)c3C(=O)N2Cc2ccco2)cc1COc1c(C)cc(NC(C)=O)cc1C (stereo not given) | inactive
COc1ccc(C2Nc3ccccc3C(=O)N2Cc2ccco2)cc1COc1c(C)cc(NC(C)=O)cc1C (stereo not given) | 36.6 µM (active)
COc1ccc(C2Nc3ccccc3C(=O)N2CCCN(C)C)cc1COc1c(C)cc(NC(C)=O)cc1C (stereo not given) | inactive
COc1ccc(C2NC(=O)c3ccccc3N2)cc1COc1c(C)cc(NC(C)=O)cc1C (stereo not given) | inactive
COc1ccc(C2Nc3ccccc3C(=O)N2Cc2ccccc2)cc1COc1ccccc1OC (stereo not given) | inactive
Cc1cccc(C)c1OCc1cccc(C2Nc3ccccc3C(=O)N2Cc2ccco2)c1 (stereo not given) | 32.6 µM (active)
COc1ccc(C2Nc3ccccc3C(=O)N2Cc2ccccc2)cc1COc1cccc(C)c1 (stereo not given) | inactive
COc1ccc(C2Nc3ccccc3C(=O)N2Cc2ccccc2)cc1COc1ccc(Cl)cc1 (stereo not given) | inactive
COc1ccc(C2Nc3ccccc3C(=O)N2CCCN(C)C)cc1COc1ccc(NC(C)=O)cc1 (stereo not given) | inactive
O=c1c2ccccc2nc(-c2ccccc2O)n1Cc1ccccc1 | inactive

Source: PubChem BioAssay AID504389 (National Center for Advancing Translational Sciences (NCATS), 2011)
